c-Myc SMM – binders of human c-Myc, primary screen, biochemical, small molecule microarray, anti-His fluorescence. Myc proto-oncogene protein (Homo sapiens), P01106. AID 624141, 2012. calls only. 17,000 tested, 1.5% active. His-c-Myc binding;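 active = spot fluorescence over background with P-value below 7% in all four replicate spots, showing protein binding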;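 note: score is binary with 100 for all four spots passing and 0 otherwise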
NFkB binder – binders of NF-kB p50 subunit, primary screen, biochemical, small molecule microarray, anti-His fluorescence; anti-His fluorescence binding; calls only; 17,000 tested, 1.3% active; AID 624139, 2012;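 active = spot fluorescence over background significantly raised, with a chance value under 7% in all four replicate spots of the compound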;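 note: probe protein is his-tagged human p50 processed subunit at 1 µg/ml; raw spot fluorescence signals with no normalization applied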
Target sequence (P19838 1-433 limits assumed): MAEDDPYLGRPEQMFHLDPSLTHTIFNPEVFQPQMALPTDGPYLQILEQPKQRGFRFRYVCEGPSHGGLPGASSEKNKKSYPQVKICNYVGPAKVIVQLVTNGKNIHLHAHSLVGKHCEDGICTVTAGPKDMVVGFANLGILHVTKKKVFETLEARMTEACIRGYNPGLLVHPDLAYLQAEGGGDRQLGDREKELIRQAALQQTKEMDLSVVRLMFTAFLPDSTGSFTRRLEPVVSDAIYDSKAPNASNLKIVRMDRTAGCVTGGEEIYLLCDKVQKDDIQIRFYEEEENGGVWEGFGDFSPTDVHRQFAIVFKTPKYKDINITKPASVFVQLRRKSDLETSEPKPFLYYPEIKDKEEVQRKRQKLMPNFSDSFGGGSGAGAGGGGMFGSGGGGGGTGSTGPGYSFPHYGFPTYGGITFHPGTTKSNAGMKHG
p53 mut binder – binders of human mutant p53, primary screen, biochemical, small molecule microarray, anti-GST fluorescence. mutant tumor protein p53 (GST-tagged), Homo sapiens. small molecule microarray binding. calls only. 17,000 tested, 0.4% active;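 active = compounds whose four printed spots each glow above background more than chance allows, each with a p-value under 7%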
STAT3 SMM – STAT3 binders, primary screen, biochemical, small molecule microarray, single point, set 2; AID 624138, 2012; 17,000 tested, 0.2% active; calls only; His-STAT3 binding, anti-His fluorescence; Signal transducer and activator of transcription 3 (Homo sapiens), P40763;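 active = compounds whose four printed spots each show fluorescence over background unusually high for their array block, chance value under 7%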
Starred values were filed as active, the others as inactive; i = inactive; + = active, no number. A selection: hits, their analogues and other compounds. The true share with any hit is near 2.1%.

SMILES	c-Myc SMM	NFkB binder	p53 mut binder	STAT3 SMM
CO[C@H]1[C@@H](O)[C@@H](C)O[C@@H](OC2CCC3(C)C(CC[C@@H]4[C@@H]3CCC3(C)C(C5=CC(=O)OC5)C(O)CC43O)C2)[C@@H]1O (some centres undefined)	i	i	i	i
CC1CCC/C=C/C2CC(O)CC2C(O)/C=C\C(=O)O1 (centres undefined)	i	i	i	i
CC[C@@H]1/C=C\C=C\C[C@H](C)[C@@H](O)[C@](C)(O)C(=O)[C@H](C)[C@@H](O)[C@H](C)C(=O)[C@H](C)[C@@H](O)[C@H](C)/C=C/C(=O)O[C@H]2[C@@H](C)[C@@H](CC1)O[C@@]1(CC[C@@H](C)[C@@H](C[C@H](C)O)O1)[C@@H]2C	i	i	i	i
CCOC(=O)[C@@H]1[C@@H]2NC(=O)N(C)[C@@]1(COCc1ccc(OC)cc1)Oc1ccccc12	i	i	i	i
Cc1cc(SCc2sc(-c3ccc(C(F)(F)F)c(F)c3)nc2C)ccc1OCC(=O)O	+	i	i	i
COC1CC(OC2CCC3(C)C(CCC4(O)C3CC(OC(=O)c3ccccc3)C3(C)C(O)(C(C)=O)CCC43O)C2)OC(C)C1OC1CC(OC)C(OC2OC(C)C(O)C(OC)C2O)C(C)O1 (centres undefined)	+	+	i	i
CC(=O)c1c(C)n(Cc2ccccc2)c2c(Cl)c(Cl)c(Cl)c(OCC(=O)O)c12	i	i	i	i
CCC(CO)NC(=O)C1C=C2c3cccc4[nH]cc(c34)CC2N(C)C1 (centres undefined)	+	+	i	i
O=C1/C(=C/c2ccccc2)C[C@@]2(O)C3Cc4ccc(O)c5c4[C@@]2(CCN3CC2CC2)[C@H]1O5	i	i	i	i
Cc1ccc2c(c1)Cc1c(C(=O)NC3CCCCC3)nn(-c3ccc(Cl)cc3Cl)c1-2	i	+	i	i
O=C(O)C1C2CCC(O2)C1C(=O)NCCc1ccccc1 (centres undefined)	+	i	i	i
CC(CO)NC(=O)C1C=C2c3cccc4[nH]cc(c34)CC2N(C)C1 (centres undefined)	+	i	i	i

Source: PubChem (Broad Institute)
